Assay outcomes as filed in PubChem.
3T3 cytotox = cytotoxic compounds in NIH 3T3 cells; NIH 3T3 viability, CellTiter-Glo ATP luminescence, 48-72 h; Potency, µM (series often up to 96.7 µM), for inactives: top-dose activity change, negative = cytotoxicity, actives largely listed as inhibitors; 94,000 compounds, 4.3% hits; AID 1345082; note: nearly all actives have a fitted effect of over 55% in size
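Luminescent ATP readout (CellTiter-Glo, 10 min RT) after 48 or 72 hr compound exposure of NIH 3T3 cells seeded at 400 cells/well in 1536-well format; quantitative HTS.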
GPT2 inhibitor = inhibitors of human GPT2 alanine aminotransferase. Q8TD30. Recombinant GPT2, coupled pyruvate oxidase/HRP Amplex Red fluorescence. Potency, µM (top dose mostly 57.7 µM), for the others: at the highest dose activity change, negative = inhibition, actives largely listed as inhibitors. 100,000 compounds, 0.25% hits. AID 1671188; note: nearly all actives have a fitted effect of over 60% in size
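Fluorescence of coupled pyruvate oxidase/HRP/Amplex Red system (50uM Amplex, 30 min, dark) reports pyruvate formed by GPT2. Enzyme reaction: 10ng/uL GPT2, 2mM L-alanine, 250uM a-KG, 30 min room temperature, pH 7.5; 50uM AOA control.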
HEK cytotox = cytotoxic compounds in HEK 293 cells. Potency, µM (highest dose often 115 µM), inactives show at the highest dose activity change, negative = cytotoxicity, usual class: inhibitors. HEK 293 viability, ATP luminescence (CellTiter-Glo), 48-72 h. 94,000 compounds, 6.6% hits. AID 1345083; note: nearly all actives have a fitted effect of over 60% in size
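HEK 293 seeded at 250 cells/well receive compound via pintool. After 48 or 72 hr at 37 degree Celsius, 5% CO2 and 95% humidity, CellTiter-Glo is dispensed and luminescence read following 10 min at room temperature.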
NPR1 antag = human Npr1 receptor antagonism | P16066 | HEK293 hNpr1 GloSensor cGMP, ANP-stimulated luminescence | Potency, µM (series often up to 46.3 µM), for the others: top-dose activity change, negative = inhibition, usual class: inhibitors | 76,000 compounds, 1.6% hits; calls by dose curve; note: nearly all actives have a fitted effect of over 60% in size
Target sequence (P16066 whole entry, looked up): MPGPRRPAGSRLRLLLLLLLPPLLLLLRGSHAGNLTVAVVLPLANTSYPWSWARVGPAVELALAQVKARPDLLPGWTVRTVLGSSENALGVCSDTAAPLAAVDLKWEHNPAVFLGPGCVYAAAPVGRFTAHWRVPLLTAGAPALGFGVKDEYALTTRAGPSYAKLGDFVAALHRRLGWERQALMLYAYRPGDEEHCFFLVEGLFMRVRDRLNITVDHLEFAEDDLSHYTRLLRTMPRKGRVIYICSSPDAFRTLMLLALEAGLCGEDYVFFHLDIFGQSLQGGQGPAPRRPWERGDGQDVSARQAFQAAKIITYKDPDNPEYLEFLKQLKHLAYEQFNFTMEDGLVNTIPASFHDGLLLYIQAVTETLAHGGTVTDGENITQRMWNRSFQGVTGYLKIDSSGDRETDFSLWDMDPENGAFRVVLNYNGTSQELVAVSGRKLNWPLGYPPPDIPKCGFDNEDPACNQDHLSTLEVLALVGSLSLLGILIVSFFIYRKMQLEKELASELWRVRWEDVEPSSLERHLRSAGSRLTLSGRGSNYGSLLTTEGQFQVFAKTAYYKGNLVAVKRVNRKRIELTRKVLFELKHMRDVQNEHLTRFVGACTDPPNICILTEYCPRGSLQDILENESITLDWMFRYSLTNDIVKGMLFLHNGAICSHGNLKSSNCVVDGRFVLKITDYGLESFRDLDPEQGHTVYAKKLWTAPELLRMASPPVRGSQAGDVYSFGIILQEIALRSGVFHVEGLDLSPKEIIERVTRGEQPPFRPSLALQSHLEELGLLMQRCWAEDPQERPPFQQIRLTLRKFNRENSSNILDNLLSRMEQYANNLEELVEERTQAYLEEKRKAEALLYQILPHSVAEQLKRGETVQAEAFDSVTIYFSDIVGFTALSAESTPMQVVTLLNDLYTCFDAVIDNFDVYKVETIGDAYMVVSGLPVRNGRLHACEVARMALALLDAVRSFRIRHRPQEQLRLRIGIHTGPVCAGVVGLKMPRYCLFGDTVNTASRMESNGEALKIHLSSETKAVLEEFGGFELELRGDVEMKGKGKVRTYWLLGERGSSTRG
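Compound pre-incubated 30 min at room temperature on GloSensor-loaded HEK293 cells stably carrying hNpr1 and the pGS-40F cGMP biosensor. Stimulation uses hNppA at 0.1 nM final; luminescence is taken at baseline and 20 min post-agonist.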
Luciferase inh = blocks purified firefly luciferase enzyme activity; P08659; purified P. pyralis luciferase, luminescence, biochemical; Potency, µM (doses to about 115 µM), actives largely listed as inhibitors; 76,000 compounds, 2.5% hits; note: nearly all actives have a fitted effect of over 65% in size
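Cell-free enzyme assay, 10nM P. pyralis luciferase, luciferin and ATP each at 10uM. Inhibition profiled over a 6-point titration, read as luminescence.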
Active calls of the source: *; i = inactive; ? = inconclusive; . = no result shown; ! = a repeat was not active; [ ] = dose if it differs, or a comment. An excerpt weighted towards active compounds, which were near 10% of everything screened. Unless noted, calls come from the whole dose curve; as a rule, active = well fitted curve in the direction sought with a large enough effect; inconclusive = small, poorly fitted or top-dose-only effect, or another doubt; inactive = no such curve, though single readings can be large; an effect the other way counts as inactive or inconclusive. % is set by controls: 0 for no effect and ±100 for the full control effect; potency is the fitted concentration of half-maximal effect.

SMILES	3T3 cytotox	GPT2 inhibitor	HEK cytotox	NPR1 antag	Luciferase inh
Cc1nn(-c2ccccc2[N+](=O)[O-])c(C)c1[C@@H]1C=C[C@@H](NCc2ccc(F)cc2)C1	89.1µM*	i	100µM*	-10.4%[70.6 µM]	?
COc1ccc2c3c1C(c1ccccc1)N(Cc1ccccc1)CC3=CC(C)(C)CO2 (centres undefined)	-20.4%	.	?	.	.
Cc1ccccc1CN1CC2(COCC1=O)CN(c1ccc(C(F)(F)F)cn1)C2	?	?	89.1µM*	-0.9%[70.6 µM]	i
Cc1ccc(-c2cn[nH]c2C2CCCN(C(=O)CN3CCOCC3)C2)cc1 (centres undefined)	1.8%	i	-7.1%	8.7%	i
Cc1ccc(-c2nc(C(=O)NCc3cccc(Br)c3)no2)cc1	?	i	?	-3.8%	?
CC1(O)CCCN(c2ccc(-c3nc(CCCc4ccccc4)no3)cn2)C1 (centres undefined)	?	-9.2%	31.6µM*	?	35.5µM*
C=CCN1Cc2cc(F)ccc2N(CC(O)COc2ccccc2)CCC1=O (centres undefined)	?	.	44.7µM*	.	.
CCN1CCN(C(=O)c2c(OCC3CC3)cc(=O)n3c2CCCCC3)CC1	?	4.7%	-0.4%	2.7%	i
O=C1c2cnc(-c3cccnc3)nc2OCCN1Cc1ccccc1	-17.5%[138 µM]	i	?	-5.6%[70.6 µM]	i
CC(=O)Nc1ccccc1-c1c(C)nn2c1N(CCCc1ccccc1)CCC2	25.1µM*	0.8%[88.5 µM]	?	?	i
O=C(NCc1nc(-c2ncccn2)no1)C1CCCN(Cc2ccco2)C1 (centres undefined)	i	-4.7%	1.5%	1.3%	i
O=C(NCCc1ccc(Cl)cc1)c1cn2cc(-c3ccccc3)sc2n1	-3.1%	i	3.5%	.	.
Cc1ccc(-c2cccc(CN3CCCC(c4nc5ccc(F)cc5c(=O)[nH]4)C3)c2)c(C)c1 (centres undefined)	39.8µM*	i	31.6µM*!	-5.1%	i
C#CCNC(=O)c1nc(-c2cccc(F)c2)c2cnccn12	?	-2.6%[88.5 µM]	63.1µM*!	-26.8%[70.6 µM]	i
CN(C)c1ccc(-c2ccnc(N[C@H]3CO[C@H]4[C@@H]3OC[C@@H]4NC(=O)NCc3ccccc3)n2)cc1	22.4µM*	2.0%	31.6µM*	-12.3%	?
COCCN1C(=O)c2cccn2CC1CNC(=O)CCc1ccccc1 (centres undefined)	-20.3%	-38.4%	-7.0%	-20.3%	i
CN(C(=O)c1cccc(Cl)c1)C1CCCc2ccccc21 (centres undefined)	?	-26.4%[88.5 µM]	70.8µM*	-13.8%[70.6 µM]	i
CCc1ccc(CNC(=O)c2cc3n(n2)CC(c2ccc(Cl)cc2)OC3)cc1 (centres undefined)	39.8µM*	0.1%	?	?	i
O=C(CCc1cc2n(n1)CCNC2)NCc1nc2ccc(Cl)cc2[nH]1	-0.4%	-30.5%	-13.3%	0.1%	i
O=C(Cn1nc2c(cc1=O)CCCCC2)NC1CCN(Cc2ccc(F)cc2)CC1	i	i	7.9%	3.4%	i
O[C@@H]1C[C@@H](c2nc(-c3ccccc3)no2)N(Cc2ccc(F)cc2)C1	?	3.2%[88.5 µM]	-27.9%[172 µM]	0.6%[70.6 µM]	i
O=C(c1ccc(F)cc1F)N1CCN(c2cc(-c3ccc(F)cc3)[nH]n2)CC1	?	i	39.8µM*	?	i
O=C(O)c1cccc(C2CCCN(C(=O)c3ccc4c(c3)ncn4CCO)C2)c1 (centres undefined)	i	i	0.5%	3.7%	?
COC(=O)[C@@H]1Cc2c([nH]c3ccccc23)[C@H]2C[C@@H](NCCN3CCOCC3)C[C@@H](c3ccc(C(F)(F)F)cc3)N21	14.1µM*	-17.9%	7.94µM*	?	i
CCN(CC)C(=O)CC[C@@H]1CNC(=O)[C@@H]2C[C@H](NCc3ccc(N(C)C)cc3)CN12	-21.3%[174 µM]	i	-25.3%[172 µM]	0.1%[70.6 µM]	i
SMILES	3T3 cytotox	GPT2 inhibitor	HEK cytotox	NPR1 antag	Luciferase inh
Cc1ccc(CN2Cc3[nH]cnc3C[C@H]2C(=O)NCc2ccc(C(F)(F)F)cc2)cc1	100µM*	-7.9%[88.5 µM]	70.8µM*	-17.8%[70.6 µM]	i
O=C(C1CCCN([S+](=O)([O-])c2cccs2)C1)N1CCCC1c1nc2ccncc2[nH]1 (centres undefined)	-8.7%	i	2.7%	.	.
COc1ccc(-c2nnc(C[C@@H]3C[C@@H](C(C)C)[C@H](CN(C)CCc4ccccn4)C=C3C)o2)cc1	35.5µM*	?	22.4µM*	-7.7%	i
Cn1c(CO[C@H]2CN(Cc3ccc(C#N)cc3)C[C@H]2F)nc2ccccc21	-20.7%[138 µM]	i	-25.1%[172 µM]	-2.3%[70.6 µM]	i
CCOCCOC1CCN(C(=O)c2cc(-c3cccc(OC)c3)n[nH]2)CC1	-28.0%	?	-22.5%	-2.6%	25.1µM*
COc1ccccc1-c1cn2c(n1)CO[C@@H](CNC(=O)c1ccc(Cl)cc1)C2	?	0.1%[88.5 µM]	100µM*	-10.1%[70.6 µM]	i
COc1ccc(NC(=O)O[C@@H]2CO[C@H]3[C@@H]2OC[C@@H]3NCc2ccc(-c3ccccc3)cc2)cc1	?	-14.8%	35.5µM*	5.62µM*	?
O=C1CCCCC(C(=O)N2CCc3ccccc3C2)N1 (centres undefined)	i	i	?	5.5%	i
Cc1noc2c(NCCc3ccccn3)cc(-c3ccccc3)nc12	?	-18.0%[88.5 µM]	?	-2.1%[70.6 µM]	i
CCCCCNC(=O)C1CCCN1Cc1cccc(-c2ccc(C)c(Cl)c2)c1 (centres undefined)	?	.	44.7µM*	.	.
Cc1ccc(NC2=N[C@H]3[C@@H](O)[C@H](O)C[C@H](C(=O)N(C)Cc4ccccc4)[C@H]3S2)cc1	-0.6%[174 µM]	?	3.4%[172 µM]	-3.3%[70.6 µM]	31.6µM*
O=C1NC2(CCN(C(=O)Cc3ccccc3)C2)OCc2ccccc21 (centres undefined)	-29.3%[138 µM]	i	100µM*	14.0%[70.6 µM]	i
COc1ccc(S(=O)(=O)N2[C@@H]3CC[C@H]2CC(NC(=O)c2ccc(F)cc2)C3)cc1 (some centres undefined)	-17.9%	i	?	-2.4%	i
Cc1ccccc1CN1C[C@@H]2C(=O)N(Cc3ccc4c(c3)OCO4)C(=O)[C@@H]2C1	-27.1%	i	?	-1.4%	i
c1cc(Cn2cncn2)cc(-n2ccnc2-c2cc3n(n2)CCCNC3)c1	3.0%	-17.5%	i	2.3%	i
Cc1ccc(NC(=O)N2CCCC(c3nnc(CN(C)C)n3C)C2)cc1C (centres undefined)	-10.3%	2.2%	-8.6%	2.9%	i
O=C1Nc2ccccc2O[C@H]2C[C@@H]1N(Cc1ccc(C(F)(F)F)cc1)C2	?	?	70.8µM*	?	i
O=C(COc1ccccc1)NC[C@H]1COCc2nc3cc(F)ccc3n21	?	-0.2%[88.5 µM]	79.4µM*	?	i
